Only a selection was taken, and the strongest signals are over-represented in it overall.
Assays:
Assay in all cases: glycan array binding signal (z-score within array); higher = stronger binding
Conditions in all cases: glycan notation: IUPAC condensed, linker removed
[1] = target: Gal(b1-4)GlcNAc(b1-3)Gal(b1-4)GlcNAc(b1-3)Gal(b1-4)GlcNAc(b1-3)Gal(b1-4)GlcNAc(b1-3)Gal(b1-4)GlcNAc(b1-2)[Gal(b1-4)GlcNAc(b1-3)Gal(b1-4)GlcNAc(b1-3)Gal(b1-4)GlcNAc(b1-3)Gal(b1-4)GlcNAc(b1-3)Gal(b1-4)GlcNAc(b1-6)]Man(a1-6)[Gal(b1-4)GlcNAc(b1-3)Gal(b1-4)GlcNAc(b1-3)Gal(b1-4)GlcNAc(b1-3)Gal(b1-4)GlcNAc(b1-3)Gal(b1-4)GlcNAc(b1-2)Man(a1-3)]Man(b1-4)GlcNAc(b1-4)[Fuc(a1-6)]GlcNAc
Procedure, shortened: (§1)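 Glycan array binding is given as a within-array Z-score, which can be read as non-binding when negative. The arrays, 3228 of them, came from the Consortium for Functional Glycomics database and were retained only where the protein sequence was available. Z-scores were averaged across arrays of the same protein sequence at different concentrations or buffers and across linkers.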

[2] = target: Gal(b1-4)GlcNAc(b1-3)Gal(b1-4)[Fuc(a1-3)]GlcNAc(b1-3)Gal(b1-4)[Fuc(a1-3)]GlcNAc
Procedure, shortened: as §1

[3] = target: Gal(b1-4)GlcNAc(b1-3)[Gal(b1-4)GlcNAc(b1-6)]Gal(b1-4)GlcNAc
Procedure, shortened: as §1

[4] = target: Gal(b1-4)GlcNAc(b1-6)GalNAc
Procedure, shortened: as §1

[5] = target: Gal(b1-4)GlcNAc(b1-6)[Gal(b1-3)]GalNAc
Procedure, shortened: as §1

Gal3S(b1-4)Glc6S = target: Gal3S(b1-4)Glc6S
Procedure, shortened: as §1

GalNAc(a1-3)Gal = target: GalNAc(a1-3)Gal
Procedure, shortened: as §1

[6] = target: GalNAc(b1-3)Gal(a1-4)Gal(b1-4)GlcNAc
Procedure, shortened: as §1

GalNAc(b1-4)Gal(b1-4)Glc = target: GalNAc(b1-4)Gal(b1-4)Glc
Procedure, shortened: as §1

GalNAc3S(b1-4)GlcNAc3S = target: GalNAc3S(b1-4)GlcNAc3S
Procedure, shortened: as §1

GlcA(b1-3)Gal = target: GlcA(b1-3)Gal
Procedure, shortened: as §1

[7] = target: GlcNAc(a1-4)Gal(b1-4)GlcNAc(b1-3)Gal(b1-4)Glc
Procedure, shortened: as §1

[8] = target: GlcNAc(a1-4)Gal(b1-4)GlcNAc(b1-3)Gal(b1-4)[Fuc(a1-3)]GlcNAc(b1-3)Gal(b1-4)[Fuc(a1-3)]GlcNAc
Procedure, shortened: as §1

[9] = target: GlcNAc(b1-3)Gal(b1-4)GlcNAc(b1-2)Man(a1-3)[GlcNAc(b1-3)Gal(b1-4)GlcNAc(b1-2)Man(a1-6)]Man(b1-4)GlcNAc(b1-4)[Fuc(a1-6)]GlcNAc
Procedure, shortened: as §1

[10] = target: GlcNAc(b1-3)Gal(b1-4)GlcNAc(b1-3)Gal(b1-4)GlcNAc(b1-3)Gal(b1-4)GlcNAc(b1-2)Man(a1-3)[GlcNAc(b1-3)Gal(b1-4)GlcNAc(b1-3)Gal(b1-4)GlcNAc(b1-3)Gal(b1-4)GlcNAc(b1-2)Man(a1-6)]Man(b1-4)GlcNAc(b1-4)GlcNAc
Procedure, shortened: as §1

[11] = target: GlcNAc(b1-3)Gal(b1-4)GlcNAc(b1-6)[Gal(b1-3)]GalNAc
Procedure, shortened: as §1

[12] = target: GlcNAc(b1-4)Gal(b1-4)GlcNAc
Procedure, shortened: as §1

Kdn(a2-3)Gal(b1-3)GalNAc = target: Kdn(a2-3)Gal(b1-3)GalNAc
Procedure, shortened: as §1

[13] = target: Man(a1-2)Man(a1-2)Man(a1-3)Man
Procedure, shortened: as §1

[14] = target: Man(a1-3)[Man(a1-6)]Man(a1-6)[Man(a1-3)]Man(b1-4)GlcNAc(b1-4)GlcNAc
Procedure, shortened: as §1

[15] = target: Neu5Ac(a2-3)Gal(b1-3)GlcNAc(b1-3)Gal(b1-3)GlcNAc
Procedure, shortened: as §1

[16] = target: Neu5Ac(a2-3)Gal(b1-3)[Fuc(a1-4)]GlcNAc(b1-3)Gal(b1-4)[Fuc(a1-3)]GlcNAc
Procedure, shortened: as §1

Neu5Ac(a2-3)Gal(b1-4)Glc = target: Neu5Ac(a2-3)Gal(b1-4)Glc
Procedure, shortened: as §1

[17] = target: Neu5Ac(a2-3)Gal(b1-4)GlcNAc(b1-3)Gal(b1-4)GlcNAc(b1-3)Gal(b1-4)GlcNAc
Procedure, shortened: as §1

[18] = target: Neu5Ac(a2-3)Gal(b1-4)GlcNAc(b1-3)[Neu5Ac(a2-3)Gal(b1-4)GlcNAc(b1-6)]GalNAc
Procedure, shortened: as §1

B1: PX9937F-bfa-516-16-516 (Bacteroides fragilis) (protein)
chain: LDIDPTSSIADSNYWKTEAQFSTFNVGLHALLRECSFNFFLLGEPRADIYGDVPFGGEATQGMERLPFNTINKENTGISNFAGMYKVINQINLMIAKTKETTVLSEAGKNYYLGEAYGMRAYLYFHLLRSWGDVILYLDYTNGASLDLSNLSKAASPAEEVMKQIKEDITASEKGFGSDYSFKYGRYYWSMAATQMLKGEVYLWSGRQMGGGTADYTTAKTALQSIVSNANVSLQDDFSKVFAYNNKDNSEIIFSIRNAKDEYNMWDDRFRQNLVPQQAYMTSTYCNKEGVSFKDLPEGQLNGLIRLQIRYDLYNKAFRDGDTRKDASMTAVYQKQQDGTVKYIAPFCNKYQGVLLDGASQRSFLNDYPIYRYADCLLLLAEAKALLGEDPTAEINQVRERAYGKEFFEANKATLAYPNDKGDFYTDNKYMSGDEDPLEAILKERMREFMFEGKRWYDLRLLGADYVTKRTSAVATRLLWPINESVLTDNPALKQTPGYQN
[1]
  glycan array binding signal (z-score): 20.8
[2]
  glycan array binding signal (z-score): -0.12
[3]
  glycan array binding signal (z-score): -0.235
[4]
  glycan array binding signal (z-score): 0.084
[5]
  glycan array binding signal (z-score): 0.054
Gal3S(b1-4)Glc6S
  glycan array binding signal (z-score): -0.009
GalNAc(a1-3)Gal
  glycan array binding signal (z-score): 0.114
[6]
  glycan array binding signal (z-score): 1.48
GalNAc(b1-4)Gal(b1-4)Glc
  glycan array binding signal (z-score): 1.77
GalNAc3S(b1-4)GlcNAc3S
  glycan array binding signal (z-score): -0.23
GlcA(b1-3)Gal
  glycan array binding signal (z-score): -0.361
[7]
  glycan array binding signal (z-score): -0.323
[8]
  glycan array binding signal (z-score): 0.511
[9]
  glycan array binding signal (z-score): 1.82
[10]
  glycan array binding signal (z-score): 0.988
[11]
  glycan array binding signal (z-score): -0.127
[12]
  glycan array binding signal (z-score): -0.271
Kdn(a2-3)Gal(b1-3)GalNAc
  glycan array binding signal (z-score): -0.345
[13]
  glycan array binding signal (z-score): -0.273
[14]
  glycan array binding signal (z-score): 0.247
[15]
  glycan array binding signal (z-score): -0.249
[16]
  glycan array binding signal (z-score): -0.15
Neu5Ac(a2-3)Gal(b1-4)Glc
  glycan array binding signal (z-score): -0.325
[17]
  glycan array binding signal (z-score): -0.282
[18]
  glycan array binding signal (z-score): -0.202
